Experimental findings from PubChem BioAssay (NCI) are described below.

Experiment [1] in a line: NCI Yeast Anticancer Drug Screen. Data for the rad50 strain (AID 155).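 Note: 0% = growth of vehicle-only cultures of the same strain.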 Conditions: S. cerevisiae rad50 strain growth inhibition, stronger effect = higher value. The method, boiled down:
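Inhibition values express reduced yeast growth in compound-treated cultures relative to vehicle-treated controls.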

A short description of experiment [2]: NCI Yeast Anticancer Drug Screen. Data for the mec2-1 strain (AID 157). Conditions: S. cerevisiae mec2-1 strain, stronger effect = higher value. The procedure, abridged: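 Test agents were screened against the mec2-1 yeast strain, with defined DNA repair or cell cycle alteration. Growth was scored as inhibition against vehicle-only controls.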
A short description of experiment [3]: NCI Yeast Anticancer Drug Screen. Data for the sgs1 mgt1 strain (AID 161).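 Note: 0% = growth of cultures given vehicle only.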 As to conditions: S. cerevisiae sgs1 mgt1 strain, stronger effect = higher value. The method, boiled down: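 Inhibition of yeast growth, normalised to vehicle-treated controls, is reported for a strain bearing genetic alterations in DNA damage repair.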
Experiment [4] in a line: NCI Yeast Anticancer Drug Screen. Data for the cln2 rad14 strain (AID 165).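 Note: 0% = growth equal to vehicle treated cultures.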 As to conditions: S. cerevisiae cln2 rad14 strain, stronger effect = higher value. The method, boiled down:
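Growth of compound-exposed yeast (cln2 rad14 genotype) measured and expressed as inhibition relative to vehicle.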

A short description of experiment [5]: NCI Yeast Anticancer Drug Screen. Data for the bub3 strain (AID 167). As to conditions: S. cerevisiae bub3 mutant strain, stronger effect = higher value. The method, boiled down:
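Steps: expose the mutant yeast strain to compound; grow alongside vehicle-treated cultures; measure growth; express inhibition against the vehicle cultures.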

Experiment [6] in a line: NCI Yeast Anticancer Drug Screen. Data for the mlh1 rad18 strain (AID 175). Conditions: S. cerevisiae mlh1 rad18 strain growth inhibition, stronger effect = higher value. The method, boiled down: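 In this whole-cell yeast screen, a strain with altered DNA damage repair is challenged with compound, and its growth is measured against matched vehicle-treated controls.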
Where [7] appears, read: at 5.0 µM (retest, dose inferred, filed as 0.5).
[8] abbreviates: at 50.0 µM (retest, dose inferred, filed as 5.0).

About 79,000 compounds went through this panel and 15% of them were active in at least one assay; those are over-represented in the sample as a whole. A number with no mark means an inactive call. Active and inactive are the calls of the source. Cut-off read from the data, not from the text of the source: active = growth inhibition above about 70%; inactive = the rest.

As to `CC(=O)Nc1cc(F)c2c(c1)Cc1ccccc1-2`, the growth inhibition in experiment [1] (setting [7]) was 5%; in experiment [1] (setting [8]), 77% (active); in experiment [1] (at 50.0 µM), -1.75%; in experiment [2] (setting [7]), -2%; in experiment [2] (setting [8]) it was 59%; in experiment [2] (at 50.0 µM) it was 19.5%. The growth inhibition in experiment [3] (setting [7]) was -1%; in experiment [3] (setting [8]) it was 84% (active); in experiment [3] (at 50.0 µM) it was -16.8%; in experiment [4] (setting [7]), 0%; in experiment [4] (setting [8]), 77% (active); in experiment [4] (at 50.0 µM) it was 89.4% (active). Besides, the growth inhibition in experiment [5] (setting [7]) is 2%; in experiment [5] (setting [8]), 83% (active); in experiment [5] (at 50.0 µM), 90.5% (active); in experiment [6] (setting [7]) it was 4%; in experiment [6] (setting [8]) it was 78% (active); in experiment [6] (at 50.0 µM), -14.2%.
For `CCCCC(CCc1ccccc1[N+](=O)[O-])(C(C)=O)C(=O)OCC` (configuration not stated), the growth inhibition in experiment [1] (setting [7]) was 4%; in experiment [1] (setting [8]), -15%; in experiment [1] (at 50.0 µM), 61%; in experiment [2] (setting [7]), 4%; in experiment [2] (setting [8]), -3%; in experiment [2] (at 50.0 µM), 15.7%. In addition, the growth inhibition is -3% in experiment [3] (setting [7]); 14% in experiment [3] (setting [8]); 33.6% in experiment [3] (at 50.0 µM); 1% in experiment [4] (setting [7]); -11% in experiment [4] (setting [8]); -12.2% in experiment [4] (at 50.0 µM). The growth inhibition in experiment [5] (setting [7]) was 15%; in experiment [5] (setting [8]), 38%; in experiment [5] (at 50.0 µM), 80.5% (active); in experiment [6] (setting [7]) it was 5%; in experiment [6] (setting [8]) it was 3%; in experiment [6] (at 50.0 µM), 58.8%.
Turning to `CC(C)NCCCNc1nc(NCCCNC(C)C)c2nc(-c3ccccc3)c(-c3ccccc3)nc2n1`, the growth inhibition in experiment [1] (setting [7]) is 4%; in experiment [1] (setting [8]), 82% (active); in experiment [1] (at 50.0 µM), 52%; in experiment [2] (setting [7]), 1%; in experiment [2] (setting [8]) it was 88% (active); in experiment [2] (at 50.0 µM), 58.7%. For the same compound, the growth inhibition in experiment [3] (setting [7]) was -2%; in experiment [3] (setting [8]), 86% (active); in experiment [3] (at 50.0 µM) it was 53.4%; in experiment [4] (setting [7]), -3%; in experiment [4] (setting [8]), 56%; in experiment [4] (at 50.0 µM), 55.8%. The growth inhibition in experiment [5] (setting [7]) is 0%; in experiment [5] (setting [8]), 35%; in experiment [5] (at 50.0 µM), 50.1%; in experiment [6] (setting [7]), 2%; in experiment [6] (setting [8]), 90% (active); in experiment [6] (at 50.0 µM), 57.2%.
For the compound `O=C1C(C=NC(=S)c2ccccc2)=C(O)c2ccccc21`, the growth inhibition in experiment [1] (setting [7]) was 22%; in experiment [1] (setting [8]), 72% (active); in experiment [1] (at 50.0 µM), -13.8%; in experiment [2] (setting [7]) it was 23%; in experiment [2] (setting [8]) it was 68%; in experiment [2] (at 50.0 µM), -12.1%. Further, the growth inhibition in experiment [3] (setting [7]) was 33%; in experiment [3] (setting [8]), 68%; in experiment [3] (at 50.0 µM), 2.35%; in experiment [4] (setting [7]), 20%; in experiment [4] (setting [8]) it was 48%; in experiment [4] (at 50.0 µM), 10.1%. Moreover, the growth inhibition in experiment [5] (setting [7]) was 31%; in experiment [5] (setting [8]), 81% (active); in experiment [5] (at 50.0 µM) it was -4.7%; in experiment [6] (setting [7]), 32%; in experiment [6] (setting [8]), 87% (active); in experiment [6] (at 50.0 µM) it was 6.45%.
Consider `N#CCc1ccccc1-c1cccc2ccccc12`, for which the growth inhibition in experiment [1] (setting [7]) is 0%; in experiment [1] (setting [8]) it was 36%; in experiment [1] (at 50.0 µM), 35.6%; in experiment [2] (setting [7]) it was 0%; in experiment [2] (setting [8]) it was 44%; in experiment [2] (at 50.0 µM) it was 29.4%. For the same compound, the growth inhibition in experiment [3] (setting [7]) is -2%; in experiment [3] (setting [8]), 17%; in experiment [3] (at 50.0 µM), 54.8%; in experiment [4] (setting [7]) it was 3%; in experiment [4] (setting [8]) it was 24%; in experiment [4] (at 50.0 µM), 41.2%. For the same compound, the growth inhibition in experiment [5] (setting [7]) was 3%; in experiment [5] (setting [8]), 34%; in experiment [5] (at 50.0 µM), 40%; in experiment [6] (setting [7]), 1%; in experiment [6] (setting [8]), 41%; in experiment [6] (at 50.0 µM), 71.5% (active).
Consider `O=C(O)C1(Cc2ccc3c(c2)CCC3)Cc2ccccc2C1`, for which the growth inhibition in experiment [1] (setting [7]) was 18%; in experiment [1] (setting [8]), 18%; in experiment [1] (at 50.0 µM), 90.3% (active); in experiment [2] (setting [7]), -7%; in experiment [2] (setting [8]) it was -7%; in experiment [2] (at 50.0 µM) it was 91.9% (active). In addition, the growth inhibition in experiment [3] (setting [7]) was 15%; in experiment [3] (setting [8]), 15%; in experiment [3] (at 50.0 µM), 88.5% (active); in experiment [4] (setting [7]), 5%; in experiment [4] (setting [8]) it was 5%; in experiment [4] (at 50.0 µM), 89% (active). In addition, the growth inhibition in experiment [5] (setting [7]) is -6%; in experiment [5] (setting [8]) it was -6%; in experiment [5] (at 50.0 µM), 90% (active); in experiment [6] (setting [7]) it was 3%; in experiment [6] (setting [8]), 3%; in experiment [6] (at 50.0 µM), 86.8% (active).
As for `COC(=O)Oc1nn(C(=O)OC)c(=O)c2ccccc12`, the growth inhibition in experiment [1] (setting [7]) is -18%; in experiment [1] (setting [8]), 87% (active); in experiment [1] (at 50.0 µM), 90.9% (active); in experiment [2] (setting [7]), -3%; in experiment [2] (setting [8]), 45%; in experiment [2] (at 50.0 µM), 24.2%. In addition, the growth inhibition in experiment [3] (setting [7]) was -17%; in experiment [3] (setting [8]), 43%; in experiment [3] (at 50.0 µM), 44.4%; in experiment [4] (setting [7]), 7%; in experiment [4] (setting [8]), 66%; in experiment [4] (at 50.0 µM), 99.6% (active). The growth inhibition in experiment [5] (setting [7]) is 5%; in experiment [5] (setting [8]), 58%; in experiment [5] (at 50.0 µM), 99.5% (active); in experiment [6] (setting [7]) it was -12%; in experiment [6] (setting [8]), 54%; in experiment [6] (at 50.0 µM), 86.5% (active).
For the compound `CCOc1c(N=Nc2ccc(OC)cc2)c(-c2ccccc2)nn1C(N)=S`, the growth inhibition was 4% in experiment [1] (setting [7]); 36% in experiment [1] (setting [8]); 12.3% in experiment [1] (at 50.0 µM); -2% in experiment [2] (setting [7]); 34% in experiment [2] (setting [8]); 38% in experiment [2] (at 50.0 µM). Further, the growth inhibition in experiment [3] (setting [7]) is 10%; in experiment [3] (setting [8]) it was 73% (active); in experiment [3] (at 50.0 µM), 25.8%; in experiment [4] (setting [7]) it was 6%; in experiment [4] (setting [8]), 9%; in experiment [4] (at 50.0 µM) it was 3.1%. Also, the growth inhibition in experiment [5] (setting [7]) was 3%; in experiment [5] (setting [8]) it was 71% (active); in experiment [5] (at 50.0 µM) it was 70.2% (active); in experiment [6] (setting [7]), 0%; in experiment [6] (setting [8]) it was 27%; in experiment [6] (at 50.0 µM), 23.9%.
As for `O=C(NC[N+]12CCO[B-]1(c1ccc(Br)cc1)OCC2)c1ccccc1O` (configuration not stated), the growth inhibition in experiment [1] (setting [7]) is 10%; in experiment [1] (setting [8]), 48%; in experiment [1] (at 50.0 µM), 65.2%; in experiment [2] (setting [7]), 11%; in experiment [2] (setting [8]), 43%; in experiment [2] (at 50.0 µM) it was 56.2%. Also, the growth inhibition in experiment [3] (setting [7]) is 23%; in experiment [3] (setting [8]), 51%; in experiment [3] (at 50.0 µM), 60.2%; in experiment [4] (setting [7]), -4%; in experiment [4] (setting [8]), 38%; in experiment [4] (at 50.0 µM) it was 21.3%. For the same compound, the growth inhibition in experiment [5] (setting [7]) was 26%; in experiment [5] (setting [8]) it was 63%; in experiment [5] (at 50.0 µM), 61.5%; in experiment [6] (setting [7]) it was 24%; in experiment [6] (setting [8]), 72% (active); in experiment [6] (at 50.0 µM), 87.9% (active).
